Common to all, as to assay: DAPPL (digital affinity profiling via proximity ligation, sequencing); 10 mM Tris-HCl pH 7.5, 50 mM NaCl, 1 mM DTT, 4% glycerol, room temperature, 30 min; GST-TFs on glutathione beads, 16-mer random dsDNA library, 0.1% formaldehyde crosslink after washing; high values mean tight binding
The target in one test is T1, FLI1 (Homo sapiens, UniProt Q01543 1-452).
T1 sequence: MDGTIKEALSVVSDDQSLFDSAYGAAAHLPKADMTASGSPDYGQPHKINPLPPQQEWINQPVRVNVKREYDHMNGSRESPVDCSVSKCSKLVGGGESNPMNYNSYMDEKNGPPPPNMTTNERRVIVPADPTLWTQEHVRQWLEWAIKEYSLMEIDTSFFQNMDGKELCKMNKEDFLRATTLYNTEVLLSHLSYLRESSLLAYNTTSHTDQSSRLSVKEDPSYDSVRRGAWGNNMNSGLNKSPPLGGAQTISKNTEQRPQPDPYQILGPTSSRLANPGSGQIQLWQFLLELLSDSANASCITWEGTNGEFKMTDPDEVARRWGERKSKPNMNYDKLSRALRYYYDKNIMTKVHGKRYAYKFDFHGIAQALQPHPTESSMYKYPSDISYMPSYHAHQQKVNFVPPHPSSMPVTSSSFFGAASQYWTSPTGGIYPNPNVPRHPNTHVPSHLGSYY
Particulars: protein: recombinant; tags: N-terminal GST; dsDNA, one strand shown. A digest of the protocol:
(§1)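 Binding signal is each hexamer's read frequency for a factor divided by its frequency in the tag-only sample. The factors were GST-fused human transcription factors from yeast, captured on glutathione beads, DNA-barcoded and pooled with that sample. Pools were incubated with 200 nmole of a random double-stranded 16-mer DNA library in Tris/NaCl/DTT/glycerol buffer at room temperature for 30 min, then washed, crosslinked with 0.1% formaldehyde, proximity-ligated with BsaI/T4 ligase (1 h, 37 °C), PCR-amplified and sequenced on an Illumina NextSeq500.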

The target of another test is T2, ELK1 (Homo sapiens, UniProt P19419 1-428).
T2 sequence: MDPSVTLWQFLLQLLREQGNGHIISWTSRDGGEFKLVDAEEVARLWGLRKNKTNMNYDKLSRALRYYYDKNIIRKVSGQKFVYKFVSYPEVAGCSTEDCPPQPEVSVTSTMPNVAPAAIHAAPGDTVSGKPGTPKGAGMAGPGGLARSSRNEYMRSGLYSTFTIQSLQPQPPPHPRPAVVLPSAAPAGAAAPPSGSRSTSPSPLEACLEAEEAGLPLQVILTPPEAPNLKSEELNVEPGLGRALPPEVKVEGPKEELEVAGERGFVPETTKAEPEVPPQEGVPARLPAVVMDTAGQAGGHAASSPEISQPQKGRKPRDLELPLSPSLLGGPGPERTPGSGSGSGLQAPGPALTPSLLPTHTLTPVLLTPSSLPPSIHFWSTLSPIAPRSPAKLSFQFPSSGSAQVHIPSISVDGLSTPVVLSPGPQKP
Particulars: protein: recombinant; tags: N-terminal GST; dsDNA, one strand shown. In a few lines:
as §1

Another test addresses T3, GABPA (Homo sapiens, UniProt Q06546 1-454).
T3 sequence: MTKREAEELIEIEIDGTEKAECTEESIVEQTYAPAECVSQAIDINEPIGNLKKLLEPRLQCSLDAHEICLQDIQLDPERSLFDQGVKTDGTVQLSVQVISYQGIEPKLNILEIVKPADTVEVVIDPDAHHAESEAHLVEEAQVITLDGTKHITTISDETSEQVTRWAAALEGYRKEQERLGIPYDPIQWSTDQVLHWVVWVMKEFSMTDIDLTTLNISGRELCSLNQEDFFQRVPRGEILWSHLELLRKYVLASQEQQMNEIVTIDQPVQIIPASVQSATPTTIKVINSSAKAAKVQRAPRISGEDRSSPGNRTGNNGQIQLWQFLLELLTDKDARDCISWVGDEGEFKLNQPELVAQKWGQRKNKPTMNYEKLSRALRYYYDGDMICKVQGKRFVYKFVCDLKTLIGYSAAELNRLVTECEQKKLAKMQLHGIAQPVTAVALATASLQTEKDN
The settings on record: protein: recombinant; tags: N-terminal GST; dsDNA, one strand shown. A digest of the protocol: as §1

The target in the next test is T4, ERG (Homo sapiens, UniProt P11308 1-479).
T4 sequence: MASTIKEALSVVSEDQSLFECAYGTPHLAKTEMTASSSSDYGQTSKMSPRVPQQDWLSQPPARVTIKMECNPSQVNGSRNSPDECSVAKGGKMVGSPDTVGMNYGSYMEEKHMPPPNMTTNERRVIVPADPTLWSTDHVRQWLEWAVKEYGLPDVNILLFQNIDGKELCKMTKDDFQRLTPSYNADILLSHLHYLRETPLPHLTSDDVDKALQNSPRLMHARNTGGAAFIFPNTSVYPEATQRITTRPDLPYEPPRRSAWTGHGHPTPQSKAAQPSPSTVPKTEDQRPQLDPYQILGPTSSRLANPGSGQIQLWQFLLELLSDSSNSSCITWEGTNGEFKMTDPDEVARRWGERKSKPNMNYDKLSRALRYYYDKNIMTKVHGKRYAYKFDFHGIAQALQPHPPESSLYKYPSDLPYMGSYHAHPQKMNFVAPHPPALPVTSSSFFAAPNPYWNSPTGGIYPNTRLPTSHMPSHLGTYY
Particulars: protein: recombinant; tags: N-terminal GST; dsDNA, one strand shown. A digest of the protocol:
as §1

The target in a further test is ELF1 (Homo sapiens, UniProt P32519 1-619). The settings on record: protein: recombinant; tags: N-terminal GST; dsDNA, one strand shown. In a few lines:
as §1

The target in the next test is T5, EHF (Homo sapiens, UniProt Q9NZC4 1-300).
T5 sequence: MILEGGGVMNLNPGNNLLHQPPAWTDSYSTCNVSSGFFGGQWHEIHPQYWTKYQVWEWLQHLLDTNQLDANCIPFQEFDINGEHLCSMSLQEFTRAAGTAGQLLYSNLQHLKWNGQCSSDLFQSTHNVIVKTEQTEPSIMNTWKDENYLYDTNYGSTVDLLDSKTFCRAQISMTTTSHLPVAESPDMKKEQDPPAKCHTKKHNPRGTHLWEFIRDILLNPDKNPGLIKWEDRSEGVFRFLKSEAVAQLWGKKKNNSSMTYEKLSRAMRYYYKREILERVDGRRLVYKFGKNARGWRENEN
Particulars: protein: recombinant; tags: N-terminal GST; dsDNA, one strand shown. In a few lines: as §1

The target in another test is SPI1 (Homo sapiens, UniProt P17947 1-270). The settings on record: protein: recombinant; tags: N-terminal GST; dsDNA, one strand shown. In a few lines: as §1
In a further test the target is SPIB (Homo sapiens, UniProt Q01892 1-262). The settings on record: protein: recombinant; tags: N-terminal GST; dsDNA, one strand shown. In a few lines:
as §1

For another test, the target named is T6, ELK3 (Homo sapiens, UniProt P41970 1-407).
T6 sequence: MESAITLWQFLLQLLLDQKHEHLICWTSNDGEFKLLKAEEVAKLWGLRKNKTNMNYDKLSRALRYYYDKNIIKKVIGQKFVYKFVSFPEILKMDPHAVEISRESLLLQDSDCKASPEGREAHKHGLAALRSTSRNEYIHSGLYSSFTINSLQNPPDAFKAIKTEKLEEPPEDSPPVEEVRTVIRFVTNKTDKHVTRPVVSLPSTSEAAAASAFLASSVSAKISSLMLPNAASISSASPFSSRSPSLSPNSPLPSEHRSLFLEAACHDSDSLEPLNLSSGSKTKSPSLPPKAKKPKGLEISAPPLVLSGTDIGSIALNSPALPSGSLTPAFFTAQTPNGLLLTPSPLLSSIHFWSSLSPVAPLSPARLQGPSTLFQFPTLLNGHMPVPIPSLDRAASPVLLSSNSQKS
Particulars: protein: recombinant; tags: N-terminal GST; dsDNA, one strand shown. A digest of the protocol:
as §1

Another test has as its target T7, FEV (Homo sapiens, UniProt Q99581 1-238).
T7 sequence: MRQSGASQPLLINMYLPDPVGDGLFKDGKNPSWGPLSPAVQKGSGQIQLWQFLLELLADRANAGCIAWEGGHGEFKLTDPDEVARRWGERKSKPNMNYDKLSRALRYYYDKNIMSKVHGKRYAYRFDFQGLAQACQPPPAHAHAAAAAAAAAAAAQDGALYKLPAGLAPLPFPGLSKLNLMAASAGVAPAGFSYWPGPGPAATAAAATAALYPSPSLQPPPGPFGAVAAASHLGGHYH
Particulars: protein: recombinant; tags: N-terminal GST; dsDNA, one strand shown. A digest of the protocol: as §1

Another test has as its target ETV5 (Homo sapiens, UniProt P41161 1-510). Particulars: protein: recombinant; tags: N-terminal GST; dsDNA, one strand shown. A digest of the protocol:
as §1

For a further test, the target named is HSF1 (Homo sapiens, UniProt Q00613 1-529). Particulars: protein: recombinant; tags: N-terminal GST; chain copies: 3; dsDNA, one strand shown. A digest of the protocol: as §1
For another test, the target named is T8, SPIC (Homo sapiens, UniProt Q8N5J4 1-248).
T8 sequence: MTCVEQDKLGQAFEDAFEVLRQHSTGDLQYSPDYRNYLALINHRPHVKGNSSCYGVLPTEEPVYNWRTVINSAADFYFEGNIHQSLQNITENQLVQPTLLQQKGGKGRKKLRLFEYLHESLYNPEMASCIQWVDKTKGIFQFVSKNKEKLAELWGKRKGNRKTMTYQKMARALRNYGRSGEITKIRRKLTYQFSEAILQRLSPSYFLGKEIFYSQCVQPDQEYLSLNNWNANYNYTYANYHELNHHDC
Particulars: protein: recombinant; tags: N-terminal GST; dsDNA, one strand shown. In a few lines: as §1

The target in a further test is ELF4 (Homo sapiens, UniProt Q99607 1-663). The settings on record: protein: recombinant; tags: N-terminal GST; dsDNA, one strand shown. In a few lines: as §1
A further test addresses T9, ELK4 (Homo sapiens, UniProt P28324-2 1-405).
T9 sequence: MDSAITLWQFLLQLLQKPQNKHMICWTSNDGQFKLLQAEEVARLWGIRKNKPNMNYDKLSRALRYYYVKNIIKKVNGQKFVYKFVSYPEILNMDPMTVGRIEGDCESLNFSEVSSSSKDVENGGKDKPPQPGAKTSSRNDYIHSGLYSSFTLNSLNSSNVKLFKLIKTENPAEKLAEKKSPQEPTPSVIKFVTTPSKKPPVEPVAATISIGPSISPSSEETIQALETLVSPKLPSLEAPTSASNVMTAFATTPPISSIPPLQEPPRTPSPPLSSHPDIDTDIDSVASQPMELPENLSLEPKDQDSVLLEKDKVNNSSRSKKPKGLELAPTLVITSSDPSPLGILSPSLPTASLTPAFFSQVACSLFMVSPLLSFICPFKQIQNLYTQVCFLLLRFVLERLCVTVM
Particulars: protein: recombinant; tags: N-terminal GST; dsDNA, one strand shown. A digest of the protocol: as §1

A further test has as its target T10, ETV2 (Homo sapiens, UniProt O00321 1-342).
T10 sequence: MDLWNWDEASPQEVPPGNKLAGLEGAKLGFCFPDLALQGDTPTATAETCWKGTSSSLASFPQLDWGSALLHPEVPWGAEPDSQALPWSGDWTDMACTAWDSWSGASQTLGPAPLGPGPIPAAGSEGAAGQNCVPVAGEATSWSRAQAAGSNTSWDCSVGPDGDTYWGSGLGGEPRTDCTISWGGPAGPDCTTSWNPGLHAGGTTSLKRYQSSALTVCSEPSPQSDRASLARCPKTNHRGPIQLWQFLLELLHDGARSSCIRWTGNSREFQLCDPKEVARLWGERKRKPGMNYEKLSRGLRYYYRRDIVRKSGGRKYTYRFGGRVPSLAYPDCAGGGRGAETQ
Particulars: protein: recombinant; tags: N-terminal GST; dsDNA, one strand shown. In a few lines: as §1

The target of a further test is T11, ELF3 (Homo sapiens, UniProt P78545 1-371).
T11 sequence: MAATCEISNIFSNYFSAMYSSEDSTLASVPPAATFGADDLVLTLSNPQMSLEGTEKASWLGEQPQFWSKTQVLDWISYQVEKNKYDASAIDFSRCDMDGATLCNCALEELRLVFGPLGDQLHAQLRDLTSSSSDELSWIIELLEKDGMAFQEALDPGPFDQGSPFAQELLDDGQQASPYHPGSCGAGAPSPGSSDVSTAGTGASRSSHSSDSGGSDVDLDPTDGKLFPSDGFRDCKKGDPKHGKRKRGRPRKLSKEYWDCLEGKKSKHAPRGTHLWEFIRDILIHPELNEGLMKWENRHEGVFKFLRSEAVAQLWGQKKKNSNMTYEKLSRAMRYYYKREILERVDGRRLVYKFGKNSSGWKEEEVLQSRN
Particulars: protein: recombinant; tags: N-terminal GST; dsDNA, one strand shown. In a few lines: as §1

The target of the next test is CRX (Homo sapiens, UniProt O43186 1-299). The settings on record: protein: recombinant; tags: N-terminal GST; dsDNA, one strand shown. A digest of the protocol:
as §1

The next test deals with ETV1 (Homo sapiens, UniProt P50549 1-477). The settings on record: protein: recombinant; tags: N-terminal GST; dsDNA, one strand shown. In a few lines: as §1
Chain of ETV1 (P50549 whole entry): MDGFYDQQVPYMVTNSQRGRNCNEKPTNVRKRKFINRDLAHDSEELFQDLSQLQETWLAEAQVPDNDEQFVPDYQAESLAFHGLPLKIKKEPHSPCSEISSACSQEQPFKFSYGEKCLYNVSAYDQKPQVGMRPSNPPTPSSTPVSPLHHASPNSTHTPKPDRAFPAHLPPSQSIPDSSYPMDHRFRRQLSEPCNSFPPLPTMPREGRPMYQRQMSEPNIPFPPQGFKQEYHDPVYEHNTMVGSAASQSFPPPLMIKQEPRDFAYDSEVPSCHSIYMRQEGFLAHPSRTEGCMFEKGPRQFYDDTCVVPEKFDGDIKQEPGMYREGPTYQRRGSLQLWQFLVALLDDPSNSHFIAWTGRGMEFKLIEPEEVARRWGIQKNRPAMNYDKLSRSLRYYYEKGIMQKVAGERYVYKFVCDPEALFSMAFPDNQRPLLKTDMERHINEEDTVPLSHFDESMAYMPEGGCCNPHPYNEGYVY

Chain of CRX (O43186 whole entry): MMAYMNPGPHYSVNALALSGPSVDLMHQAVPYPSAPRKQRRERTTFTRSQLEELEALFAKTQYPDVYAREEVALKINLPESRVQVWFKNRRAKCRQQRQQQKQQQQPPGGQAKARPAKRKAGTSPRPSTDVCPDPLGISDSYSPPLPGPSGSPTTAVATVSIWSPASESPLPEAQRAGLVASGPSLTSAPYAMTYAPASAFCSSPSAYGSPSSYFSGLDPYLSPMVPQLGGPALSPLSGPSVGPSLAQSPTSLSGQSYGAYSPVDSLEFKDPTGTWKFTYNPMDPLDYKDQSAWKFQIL
Chain of ELF1 (P32519 whole entry): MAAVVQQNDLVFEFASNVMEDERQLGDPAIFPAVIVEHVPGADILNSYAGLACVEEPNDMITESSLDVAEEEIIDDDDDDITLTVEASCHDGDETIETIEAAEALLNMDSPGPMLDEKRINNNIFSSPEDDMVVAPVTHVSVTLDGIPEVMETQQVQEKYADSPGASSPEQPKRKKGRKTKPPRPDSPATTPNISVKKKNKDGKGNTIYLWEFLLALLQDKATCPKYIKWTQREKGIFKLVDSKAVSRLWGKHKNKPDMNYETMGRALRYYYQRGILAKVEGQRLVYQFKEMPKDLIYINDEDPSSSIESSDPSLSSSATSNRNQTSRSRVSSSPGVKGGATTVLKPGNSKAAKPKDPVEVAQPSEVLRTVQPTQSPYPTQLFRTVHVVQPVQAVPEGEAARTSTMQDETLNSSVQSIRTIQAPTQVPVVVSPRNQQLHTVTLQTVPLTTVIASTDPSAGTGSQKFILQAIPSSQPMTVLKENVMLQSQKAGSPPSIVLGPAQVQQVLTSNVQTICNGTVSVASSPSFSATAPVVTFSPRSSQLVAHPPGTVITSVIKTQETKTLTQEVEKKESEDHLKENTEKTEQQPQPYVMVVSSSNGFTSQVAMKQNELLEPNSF
Chain of HSF1 (Q00613 whole entry): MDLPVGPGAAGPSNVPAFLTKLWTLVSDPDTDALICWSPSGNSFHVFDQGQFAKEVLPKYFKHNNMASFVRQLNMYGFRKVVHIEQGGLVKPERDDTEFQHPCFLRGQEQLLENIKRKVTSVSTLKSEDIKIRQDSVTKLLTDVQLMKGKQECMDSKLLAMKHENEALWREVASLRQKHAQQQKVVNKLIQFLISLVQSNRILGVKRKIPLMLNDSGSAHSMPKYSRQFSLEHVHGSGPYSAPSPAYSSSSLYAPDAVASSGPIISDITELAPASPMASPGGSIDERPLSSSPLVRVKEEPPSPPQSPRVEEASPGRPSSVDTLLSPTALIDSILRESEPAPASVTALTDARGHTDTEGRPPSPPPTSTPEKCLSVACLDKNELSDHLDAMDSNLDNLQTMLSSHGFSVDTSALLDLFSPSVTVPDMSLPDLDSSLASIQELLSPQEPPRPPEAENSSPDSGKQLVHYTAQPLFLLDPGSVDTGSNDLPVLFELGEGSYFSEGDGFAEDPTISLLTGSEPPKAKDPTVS
Chain of ELF4 (Q99607 whole entry): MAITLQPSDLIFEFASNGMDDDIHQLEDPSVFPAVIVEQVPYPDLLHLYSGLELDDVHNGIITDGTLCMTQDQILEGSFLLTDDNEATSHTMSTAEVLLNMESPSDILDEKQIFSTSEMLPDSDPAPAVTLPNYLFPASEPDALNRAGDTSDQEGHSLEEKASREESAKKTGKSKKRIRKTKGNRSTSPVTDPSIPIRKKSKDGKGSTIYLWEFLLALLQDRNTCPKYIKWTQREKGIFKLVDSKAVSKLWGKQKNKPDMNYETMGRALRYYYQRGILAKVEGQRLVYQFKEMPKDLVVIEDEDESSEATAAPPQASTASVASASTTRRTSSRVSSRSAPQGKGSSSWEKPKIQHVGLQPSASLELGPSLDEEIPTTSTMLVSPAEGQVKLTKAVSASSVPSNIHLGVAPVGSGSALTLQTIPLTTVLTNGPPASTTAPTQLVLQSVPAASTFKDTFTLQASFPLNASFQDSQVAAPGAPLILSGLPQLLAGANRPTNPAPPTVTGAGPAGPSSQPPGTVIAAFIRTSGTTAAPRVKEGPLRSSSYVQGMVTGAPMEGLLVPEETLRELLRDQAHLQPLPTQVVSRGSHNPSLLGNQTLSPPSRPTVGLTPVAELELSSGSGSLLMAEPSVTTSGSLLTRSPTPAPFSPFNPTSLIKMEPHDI
Chain of SPIB (Q01892 whole entry): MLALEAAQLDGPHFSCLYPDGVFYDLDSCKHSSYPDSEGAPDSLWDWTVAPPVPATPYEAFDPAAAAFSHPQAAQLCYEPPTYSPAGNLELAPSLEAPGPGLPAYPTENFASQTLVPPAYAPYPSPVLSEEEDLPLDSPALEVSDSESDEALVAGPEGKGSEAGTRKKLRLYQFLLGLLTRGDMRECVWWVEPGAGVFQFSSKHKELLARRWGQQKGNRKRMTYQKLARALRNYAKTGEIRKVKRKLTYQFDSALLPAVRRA
Chain of ETV5 (P41161 whole entry): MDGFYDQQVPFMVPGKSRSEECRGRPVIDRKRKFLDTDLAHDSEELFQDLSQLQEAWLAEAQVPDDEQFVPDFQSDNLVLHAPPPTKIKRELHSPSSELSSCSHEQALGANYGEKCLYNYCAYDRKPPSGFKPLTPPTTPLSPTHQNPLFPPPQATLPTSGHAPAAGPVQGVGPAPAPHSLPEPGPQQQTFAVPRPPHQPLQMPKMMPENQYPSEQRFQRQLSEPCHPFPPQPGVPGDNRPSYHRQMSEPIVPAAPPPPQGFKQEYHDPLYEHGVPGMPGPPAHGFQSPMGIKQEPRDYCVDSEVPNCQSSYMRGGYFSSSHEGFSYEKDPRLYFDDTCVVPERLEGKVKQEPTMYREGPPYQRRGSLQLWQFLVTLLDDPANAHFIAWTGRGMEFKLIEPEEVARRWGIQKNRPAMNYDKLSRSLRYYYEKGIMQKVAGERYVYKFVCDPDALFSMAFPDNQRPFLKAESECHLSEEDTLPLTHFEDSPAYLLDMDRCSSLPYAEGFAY

Take ATATTC: the binding signal is 1.24 fold enrichment (6-mer frequency, TF over GST control) with FLI1; 1.2 fold enrichment (6-mer frequency, TF over GST control) in the test with ELK1; 1.24 fold enrichment (6-mer frequency, TF over GST control) with GABPA; 1.18 fold enrichment (6-mer frequency, TF over GST control) in the test with ERG; 1.28 fold enrichment (6-mer frequency, TF over GST control) with ELF1; 1.19 fold enrichment (6-mer frequency, TF over GST control) in the test with EHF. For the same sequence, the binding signal with SPI1 was 1.19 fold enrichment (6-mer frequency, TF over GST control); in the test with SPIB it was 1.22 fold enrichment (6-mer frequency, TF over GST control); with ELK3, 1.14 fold enrichment (6-mer frequency, TF over GST control); with FEV, 1.19 fold enrichment (6-mer frequency, TF over GST control); in the test with ETV5, 1.27 fold enrichment (6-mer frequency, TF over GST control); with HSF1 it was 2.2 fold enrichment (6-mer frequency, TF over GST control). Also, the binding signal is 1.3 fold enrichment (6-mer frequency, TF over GST control) with SPIC; 1.29 fold enrichment (6-mer frequency, TF over GST control) with ELF4; 1.31 fold enrichment (6-mer frequency, TF over GST control) with ELK4; 1.22 fold enrichment (6-mer frequency, TF over GST control) with ETV2; 1.38 fold enrichment (6-mer frequency, TF over GST control) in the test with ELF3; 1.51 fold enrichment (6-mer frequency, TF over GST control) with CRX. Besides, the binding signal with ETV1 is 1.26 fold enrichment (6-mer frequency, TF over GST control).

Values taken from paper PMC7862700, “An all-to-all approach to the identification of sequence-specific readers for epigenetic DNA modifications on cytosine”.
